# Several values for one entry are separate records, joined by “and”; a condition that tells them apart may be missing. Equal values may be shown once. Hit rate of the full screen: of about 16,000 compounds, about 5,700 (36%) were called active. Inconclusive results (about 24%) are left out. Some of the results follow. Values without a mark were called inactive. Calls follow the shape of the dose curve; as a rule, active = well fitted curve in the direction sought with a large enough effect; inconclusive = small, poorly fitted or top-dose-only effect, or effect the other way; inactive = no such curve, though single readings can be large or run the other way.
# Target: Cytochrome P450 1A2 (Homo sapiens) (UniProt P05177)
# Assay: Cytochrome panel assay with activity outcomes
# Settings: recombinant CYP, pro-luciferin dealkylation, luminescence, p450-cyp1a2; series mostly up to 57.1 µM; activity, negative = inhibition: at the top concentration
# % is scaled to controls: 0 for no effect and ±100 for the full control effect.
# Chain of Cytochrome P450 1A2 (Homo sapiens) (P05177 whole entry, looked up): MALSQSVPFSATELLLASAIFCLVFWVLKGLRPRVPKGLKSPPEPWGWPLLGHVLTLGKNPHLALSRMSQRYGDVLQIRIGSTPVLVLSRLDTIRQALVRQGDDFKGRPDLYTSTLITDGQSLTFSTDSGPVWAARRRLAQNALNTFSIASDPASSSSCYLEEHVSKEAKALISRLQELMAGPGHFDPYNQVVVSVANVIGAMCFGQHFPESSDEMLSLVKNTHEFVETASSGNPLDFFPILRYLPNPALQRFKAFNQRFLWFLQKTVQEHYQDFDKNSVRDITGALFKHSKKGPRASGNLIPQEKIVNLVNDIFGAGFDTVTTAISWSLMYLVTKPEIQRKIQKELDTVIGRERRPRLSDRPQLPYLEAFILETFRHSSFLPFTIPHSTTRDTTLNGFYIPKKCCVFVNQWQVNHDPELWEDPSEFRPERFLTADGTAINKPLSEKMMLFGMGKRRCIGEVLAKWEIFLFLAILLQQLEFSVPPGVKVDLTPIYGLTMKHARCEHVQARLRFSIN
Compound,"activity, negative = inhibition",AC50
CN1[C@@H]2CC[C@H]1CC(O[C@@H](c1ccccc1)c1ccc(Cl)cc1)C2 (stereo not given in full),-6.52%,–
C[C@]12CC[C@H]3c4ccc(O)cc4CC[C@@H]3[C@H]1CC[C@@H]2OP(=O)(O)O,-11.2% [at 2.29 µM],–
C[C@@]12CC[C@H](O[C@@H]3O[C@H](CO)[C@@H](O)[C@H](O)[C@@H]3O)C[C@@H]1CC[C@H]1[C@H]2CC[C@@]2(C)[C@@H](C3=CCOC3=O)CC[C@]12O,-11.7% [at 11.4 µM],–
COC(=O)N1CCC2(CCN(CC(C)C)CC2)CC1,14.2%,–
O=P(O)(O)c1ccccc1 (tested in a mixture with another compound),7.14% [at 11.4 µM],–
CC[N+](CC)(CC)CCOc1cccc(OCC[N+](CC)(CC)CC)c1OCC[N+](CC)(CC)CC,-0.0726% [at 25.6 µM],–
CC1=C(C)[N+](=O)C2(O)CCCCC2(C)N1[O-] (stereo not given),12.4%,–
CCCn1c(C)c(C(=O)c2cccc3ccccc23)c2ccccc21,–,2 µM (active)
c1cncc(CNCCN2CCNCC2)c1,6.05% [at 11.4 µM],–
Cn1cccc1CNCCc1ccccc1,-5.77%,–
C/C(=N\OC(=O)NC(C)C)c1sc(-c2ccccc2)nc1C,–,2 µM (active)
c1ccc2c([C@@H]3CCN(CCN4CCOCC4)C3)c[nH]c2c1,-9.42% [at 11.4 µM],–
COc1ccc(NC(=O)NC2CC3CCCC(C2)N3Cc2ccccc2)cc1 (stereo not given),1.27%,–
Cc1nc2sccc2c(=O)n1-c1ccccc1Cl,-11.7%,–
Cc1cc(C(C)(C)C)cc(C)c1CC1=NCCN1,-8.4% [at 25.6 µM],–
CC1=NN(c2ccc(S(=O)(=O)O)cc2C)C(=[OH+])[C@H]1N=Nc1cc(S(=O)(=O)O)ccc1C(=O)O.O.[Cr],-12.7% [at 11.4 µM],–
COC1=CC(=O)O[C@@H](/C=C\c2ccccc2)C1,–,3.16 µM (active)
Cc1o[nH]c(=O)c1C[C@H](N)C(=O)O,-5.8%,–
c1csc(CN2CC[C@@]3(CCCNC3)C2)n1,-12.5%,–
O=[As](O)(O)c1ccc2nc3cc([As](=O)(O)O)ccc3nc2c1,-15.1% [at 11.4 µM],–
CC(C)CCn1c(N)c(C(=O)NCc2cccs2)c2nc3ccccc3nc21,–,2.24 µM (active)
Cc1ccc(S(=O)(=O)N[C@@H](CCCCN)C(=O)CCl)cc1,3.11%,–

Compound,"activity, negative = inhibition",AC50
O=c1[nH]c(=O)n(CCc2ccc(F)cc2)c(O)c1C=NCCCN1CCOCC1,-8.06%,–
O=C(c1csnn1)N1CCC2(CC1)CN(Cc1ccncc1)C2,–,10 µM (active)
C[C@]1(O)CC[C@H]2[C@@H]3[C@@H](O)CC4=CC(=O)CC[C@@]4(C)[C@H]3CC[C@]21C,1.44% [at 2.29 µM],–
O=C(Nc1cccc(F)c1)N1CC2(CCNCC2)C1,-5.1%,–
CN1CC[C@@]2(CCCN(C(=O)Oc3ccccc3)C2)C1,-21.9%,–
CCCCc1ccc2nc(NC(=O)OC)[nH]c2c1,–,0.501 µM (active)
CNC(C)(C)Cc1ccccc1,-1.89% [at 25.6 µM],–
c1cc(CN2CCC3(CCNCC3)CC2)ccn1,-15.3%,–
O=C(C1CC(=O)N(C2CCCC2)C1)N1CCC2(CC1)OCCO2 (stereo not given),0.726%,–
CC(=O)O[C@H]1CC[C@@]2(C)[C@@H](CC[C@H]3[C@H]2CC(=O)[C@@]2(C)[C@@H]3C[C@H]3CC(C)=CC(=O)[C@H]32)C1,-8.97% [at 2.29 µM],–
CC(=O)OC1=CC2=CC[C@H]3[C@H]4CCC(=O)[C@@]4(C)CC(=O)[C@]3(S)[C@]2(C)CC1,-9.43% [at 2.29 µM],–
CCCn1c(=O)c2[nH]c(C3CCCC3)nc2n(CCCOC(=O)c2ccc(S(=O)(=O)F)cc2)c1=O,-7.67%,–
CC1CN=C(Nc2cccc3ccccc23)S1 (stereo not given),–,2 µM (active)
N/C(=N\N=C/c1ccc(-c2ccc(O)c(C(=O)O)c2)o1)N[N+](=O)[O-],-7.3%,–
COCOc1ccc(Br)cc1C(=O)/C=C\c1ccc2c(c1)OCO2,-3.01% [at 11.4 µM],–
NS(=O)(=O)C[C-]1C=C[CH]([Sb-]([Cl])([Cl])([Cl])([Cl])[Cl])C=C1.c1ccncc1 (stereo not given),-15.1% [at 11.4 µM],–
CCC1=C(C[C@H]2NCCc3cc(OC)c(OC)cc32)C[C@H]2c3ccccc3CCN2C1,-6.07% [at 11.4 µM],–
NC(CCl)=N[C@H]1CN2CCC1CC2,-4.08% [at 11.4 µM],–
C[C@@]12CC[C@H](O)C[C@@H]1CC[C@@H]1[C@@H]2CC[C@@]2(C)[C@@H](C3=CC(=O)OC3)[C@H](O)C[C@]12O,-18.3% [at 11.4 µM],–
CN1CCCC2(CCN(C(=O)c3ccncc3)CC2)C1,-14%,–
C[C@]12CC[C@H]3c4ccc(O)cc4CC[C@@H]3[C@H]1CC[C@@H]2OC(=O)CCc1ccccc1,-13.8% [at 2.29 µM],–
CN1C2CCC1CC(OC(=O)c1ccc(Cl)cc1)C2 (stereo not given),3.37%,–

Compound,"activity, negative = inhibition",AC50
O=P(c1ccccc1)(c1ccccc1)N1CC2(CC2)CC(O)(c2ccccc2)C1 (stereo not given),-19.7%,–
CCCC(=O)Nc1ccc(N2CCN(CC)CC2)c(Cl)c1,-11.9%,–
NC(N)=NS(=O)(=O)c1ccc(N)cc1,1.99% [at 25.6 µM],–
Cc1ccc(NC(=[OH+])c2cc3ccccc3cc2O)c(C)c1.Cc1ccc(NC(=[OH+])c2cc3ccccc3cc2O)c(C)c1.[Ni],–,0.251 µM (active)
COc1ccn(C)c(=O)c1C#N,-9.26% [at 25.6 µM],–
CN(C)C(=O)Oc1cc(OC(=O)N(C)C)cc([C@@H](O)CNC(C)(C)C)c1,-3.04% [at 25.6 µM],–
c1ccc2c(c1)[I+]c1ccccc1-2,–,126 nM (active) and 20 nM (active)
CCCN1CCC[C@@H]2Cc3[nH]ncc3C[C@H]21,–,inactive
CC(C)[C@H](CO)Nc1nc(Nc2cccc(Cl)c2)c2ncn(C(C)C)c2n1,–,0.316 µM (active)
CC[C@@H](CO)Nc1nc(NCc2ccccc2)c2ncn(C(C)C)c2n1,–,12.6 µM (active)
O=c1c2ccccc2nc(N2CCCC2)n1-c1ccc(Cl)cc1,–,5.01 µM (active)
CCC1(CCSC(=N)N)C(=O)NC(=O)NC1=O,-10.9% [at 2.29 µM],–
COc1ccc2c(c1)[C@]13CCCC[C@@H]1[C@H](C2)NCC3,3.59%,–
Cn1c[n+](C)cc1C(O)c1ccccc1 (stereo not given),1.79%,–
Cc1cc(OCC(=O)OC(C)C)c2c3c(c(=O)oc2c1)CCCC3,–,3.55 µM (active)
CO[C@@H]1CC=C2CCN3CCC4=C(CC(=O)OC4)[C@]23C1,4.21%,–
CC1(C)[C@@H]2CC[C@]1(C)CN(CCC[N+](C)(C)C)C2,-6.81% [at 2.29 µM],–
C[C@@H]1[C@@H](C)N1C[C@H](O)Cn1ccnc1[N+](=O)[O-] (stereo not given in full),-13.2% [at 11.4 µM],–
C[C@@H]1O[C@H](C[N+](C)(C)C)CS1,0.254%,–
CCOc1ccc(C2C(C#N)=C(N)Oc3c2c(=O)oc2ccccc32)cc1 (stereo not given),–,5.01 µM (active)
C[C@@H]1O[C@H]1P(=O)(O)O,7.68%,–
CC(C)CCC[C@@H](C)[C@@H]1CC[C@@H]2[C@H]3CC[C@H]4C[C@@H](N)CC[C@@]4(C)[C@@H]3CC[C@]21C,3.33% [at 11.4 µM],–

Compound,"activity, negative = inhibition",AC50
CN1C(=O)CCS(=O)(=O)[C@@H]1c1ccc(Cl)cc1,18.2% [at 25.6 µM],–
c1ccc2c(c1)Sc1ccccc1N2C[C@H]1CN2CCC1CC2,-5.29% [at 11.4 µM],–
c1ccc(C[N+]23CN4CN(CN(C4)C2)C3)cc1,-10.1% [at 2.29 µM],–
CN1[C@H]2CC(=O)C[C@@H]1[C@@H](O)C2,-6.99% [at 25.6 µM],–
C[C@@H]1OC=C2[C@@H](O)[C@H]3O[C@H]3C(=O)[C@@]23[C@H]1[C@H]1C2=C([C@@H](O)[C@H]4O[C@@H]4C2=O)[C@@H]3O[C@@H]1C,2.27% [at 11.4 µM],–
CC(=Nc1c(C)n(C)n(-c2ccccc2)c1=O)c1c(O)n(Cc2ccccc2)c(=O)[nH]c1=O,-6.48%,–
O[C@H](CN1CC1)[C@@H](O)CN1CC1,1.6% [at 11.4 µM],–
c1csc(CN2CCCC3(CCNCC3)C2)n1,-13%,–
O=C1NC(=S)NC(=O)C1=Cc1cccc2cc3ccccc3cc12,–,0.398 µM (active)
Cc1cc(OC(=O)CCCNC(=O)OC(C)(C)C)c2c3c(c(=O)oc2c1)CCC3,–,2.24 µM (active)
C[C@]12CC[C@@H]3C(=CCc4cc(O)ccc43)[C@@H]1CCC2=O,–,10 µM (active)
C=CCN1CCc2cccc3c2[C@@H]1Cc1ccc(O)c(O)c1-3,–,3.16 µM (active)
COc1cc2cc(c1Cl)N(C)C(=O)C[C@H](OC(=O)C(C)C)[C@]1(C)O[C@@H]1[C@@H](C)[C@H]1C[C@](O)(NC(=O)O1)[C@@H](OC)/C=C\C=C(\C)C2,-7.72% [at 11.4 µM],–
O=C(O)C(O)(c1ccc(-c2ccccc2)cc1)c1ccc(-c2ccccc2)cc1,-16.4% [at 11.4 µM],–
COC(=O)N1CCC2(CCCN(C)C2)CC1,2.96%,–
Nc1nc(OCc2ccccc2)c2[nH]cnc2n1,–,1 µM (active)
COc1cc2c(cc1OC)[C@@]13CCN4CC5=CCO[C@H](CC(=O)O)[C@@H]([C@H]1N2)[C@H]5C[C@H]43,-21.3% [at 11.4 µM],–
CCC(=O)Nc1ccc(N2CCN(CC)CC2)c(Cl)c1,5.31%,–
C[C@@]12CC[C@@H]3[C@H](CCC4=CC(=O)CC[C@]43C)[C@@H]1CC[C@@H]2C(=O)Cn1cnc2c(=S)nc[nH]c21,-15.8% [at 11.4 µM],–

# Source: PubChem BioAssay AID1851 (National Center for Advancing Translational Sciences (NCATS), 2009)
